Consider nine molecules from PubChem BioAssay (NCI).

About 79,000 compounds went through this panel and 15% of them were active in at least one assay; those are over-represented in the sample as a whole. Values without a mark were called inactive. Activity calls are given as the source filed them. Cut-off read from the data, not from the text of the source: active = growth inhibition above about 70%; inactive = the rest.

A short description of test [1]: NCI Yeast Anticancer Drug Screen. Data for the rad50 strain (AID 155).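 Note: 0% = growth of vehicle-only cultures of the same strain.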 The settings on record: S. cerevisiae rad50 strain growth inhibition, hits give high values. In outline:
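Readout: growth inhibition relative to vehicle-treated cultures. Compound exposure was carried out in a genetically defined yeast strain deficient in DNA damage repair.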

The nature of test [2]: NCI Yeast Anticancer Drug Screen. Data for the mec2-1 strain (AID 157). The following applies: S. cerevisiae mec2-1 strain, hits give high values. An outline of the steps:
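Each compound was tested on mec2-1 yeast, a strain altered in DNA damage repair or cell cycle control. Growth inhibition is reported relative to vehicle.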

Test [3] in a line: NCI Yeast Anticancer Drug Screen. Data for the sgs1 mgt1 strain (AID 161).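 Note: 0% = growth of cultures given vehicle only.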 The settings on record: S. cerevisiae sgs1 mgt1 strain, hits give high values. In outline:
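Inhibition of yeast growth, normalised to vehicle-treated controls, is reported for a strain bearing genetic alterations in DNA damage repair.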

A short description of test [4]: NCI Yeast Anticancer Drug Screen. Data for the cln2 rad14 strain (AID 165).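 Note: 0% = growth equal to vehicle treated cultures.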 The following applies: S. cerevisiae cln2 rad14 strain, hits give high values. In outline: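 Test compounds were added to cln2 rad14 yeast cultures; inhibition of growth was then determined by comparison with vehicle treatment.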
A short description of test [5]: NCI Yeast Anticancer Drug Screen. Data for the bub3 strain (AID 167). The settings on record: S. cerevisiae bub3 mutant strain, hits give high values. In outline: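 Readout: yeast growth inhibition, expressed relative to vehicle-only wells. The test organism is a mutant strain from a panel with lesions in DNA repair or checkpoint genes.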
Test [6] can be described thus: NCI Yeast Anticancer Drug Screen. Data for the mlh1 rad18 strain (AID 175). The following applies: S. cerevisiae mlh1 rad18 strain growth inhibition, hits give high values. In outline:
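Inhibition values reflect reduced growth of mutant yeast versus vehicle-treated controls following compound exposure; the mutations affect DNA damage repair.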

Setting [7] is: at 5.0 µM (retest, dose inferred, filed as 0.5).
[8] abbreviates: at 50.0 µM (retest, dose inferred, filed as 5.0).

For the molecule `N#CC(c1ccc(Cl)cc1)c1ccc([N+](=O)[O-])cc1` (configuration not stated), the growth inhibition in test [1] (setting [7]) is -12%; in test [1] (setting [8]) it was 52%; in test [1] (at 50.0 µM), 40.9%; in test [2] (setting [7]) it was -16%; in test [2] (setting [8]), 37%; in test [2] (at 50.0 µM) it was 20.5%. In addition, the growth inhibition in test [3] (setting [7]) is 2%; in test [3] (setting [8]) it was 84% (active); in test [3] (at 50.0 µM), 60.9%; in test [4] (setting [7]), -4%; in test [4] (setting [8]), 53%; in test [4] (at 50.0 µM) it was 3.95%. The growth inhibition in test [5] (setting [7]) is 2%; in test [5] (setting [8]), 86% (active); in test [5] (at 50.0 µM), 64.3%; in test [6] (setting [7]) it was -5%; in test [6] (setting [8]) it was 88% (active); in test [6] (at 50.0 µM) it was 45.5%.
In the case of `COc1ccc(/C(Cl)=C(\C=O)c2ccc(Cl)cc2)cc1`, the growth inhibition is 17% in test [1] (setting [7]); 17% in test [1] (setting [8]); -4.05% in test [1] (at 50.0 µM); -10% in test [2] (setting [7]); 2% in test [2] (setting [8]); 7.7% in test [2] (at 50.0 µM). The growth inhibition was -17% in test [3] (setting [7]); 22% in test [3] (setting [8]); 27.8% in test [3] (at 50.0 µM); 12% in test [4] (setting [7]); 26% in test [4] (setting [8]); -8.85% in test [4] (at 50.0 µM). Further, the growth inhibition in test [5] (setting [7]) was 18%; in test [5] (setting [8]), 54%; in test [5] (at 50.0 µM), 28.1%; in test [6] (setting [7]), -6%; in test [6] (setting [8]), 27%; in test [6] (at 50.0 µM), 19.8%.
For `CNC(=O)c1cccc2c(Nc3ccc(NS(C)(=O)=O)cc3OC)c3cccc(C)c3nc12`, the growth inhibition in test [1] (setting [7]) was 47%; in test [1] (setting [8]), 93% (active); in test [1] (at 50.0 µM), 75.8% (active); in test [2] (setting [7]), 17%; in test [2] (setting [8]), 95% (active); in test [2] (at 50.0 µM), -0.8%. In addition, the growth inhibition in test [3] (setting [7]) was 12%; in test [3] (setting [8]) it was 66%; in test [3] (at 50.0 µM), -4.45%; in test [4] (setting [7]) it was 30%; in test [4] (setting [8]), 57%; in test [4] (at 50.0 µM), -0.4%. Also, the growth inhibition in test [5] (setting [7]) was 19%; in test [5] (setting [8]), 91% (active); in test [5] (at 50.0 µM) it was -37.2%; in test [6] (setting [7]) it was 19%; in test [6] (setting [8]), 86% (active); in test [6] (at 50.0 µM), -24.5%.
As to `CCOC(=O)c1[nH]cnc1/N=N/c1nc(O)c(C#N)[nH]1`, the growth inhibition in test [1] (setting [7]) is 8%; in test [1] (setting [8]) it was 98% (active); in test [1] (at 50.0 µM), -5.65%; in test [2] (setting [7]) it was 3%; in test [2] (setting [8]) it was 99% (active); in test [2] (at 50.0 µM), 9.8%. The growth inhibition in test [3] (setting [7]) was -13%; in test [3] (setting [8]) it was 99% (active); in test [3] (at 50.0 µM), 6%; in test [4] (setting [7]), 6%; in test [4] (setting [8]), 99% (active); in test [4] (at 50.0 µM), 0.85%. In addition, the growth inhibition was -4% in test [5] (setting [7]); 99% (active) in test [5] (setting [8]); 1.55% in test [5] (at 50.0 µM); -6% in test [6] (setting [7]); 99% (active) in test [6] (setting [8]); -1.95% in test [6] (at 50.0 µM).
`Cc1[nH]nc(-c2cccnc2)c1N=NN1CCOCC1`: the growth inhibition is -4% in test [1] (setting [7]); 70% (active) in test [1] (setting [8]); 64% in test [1] (at 50.0 µM); 7% in test [2] (setting [7]); 79% (active) in test [2] (setting [8]); 97.5% (active) in test [2] (at 50.0 µM). Besides, the growth inhibition in test [3] (setting [7]) was -5%; in test [3] (setting [8]) it was 98% (active); in test [3] (at 50.0 µM), 96% (active); in test [4] (setting [7]) it was -2%; in test [4] (setting [8]) it was 80% (active); in test [4] (at 50.0 µM), 58.5%. The growth inhibition is -3% in test [5] (setting [7]); 99% (active) in test [5] (setting [8]); 5.35% in test [5] (at 50.0 µM); -3% in test [6] (setting [7]); 77% (active) in test [6] (setting [8]); 98% (active) in test [6] (at 50.0 µM).
Take `Cc1cc(N(CCCCl)CCCCl)ccc1C=Nc1cccc(Cl)c1`: the growth inhibition in test [1] (setting [7]) is -7%; in test [1] (setting [8]) it was 40%; in test [1] (at 50.0 µM), 79% (active); in test [2] (setting [7]) it was -7%; in test [2] (setting [8]), 12%; in test [2] (at 50.0 µM), 32.8%. Besides, the growth inhibition was -4% in test [3] (setting [7]); 65% in test [3] (setting [8]); 80.7% (active) in test [3] (at 50.0 µM); 3% in test [4] (setting [7]); -2% in test [4] (setting [8]); -21.6% in test [4] (at 50.0 µM). Moreover, the growth inhibition in test [5] (setting [7]) is -1%; in test [5] (setting [8]), 59%; in test [5] (at 50.0 µM) it was 61%; in test [6] (setting [7]), -10%; in test [6] (setting [8]) it was 23%; in test [6] (at 50.0 µM) it was 68.2%.
`CCCCN(CCCC)CC(O)c1ccc(CCc2ccccc2)cc1` (configuration not stated): the growth inhibition in test [1] (setting [7]) was -6%; in test [1] (setting [8]), 91% (active); in test [1] (at 50.0 µM) it was 99.2% (active); in test [2] (setting [7]), 22%; in test [2] (setting [8]) it was 92% (active); in test [2] (at 50.0 µM), 98.7% (active). For the same molecule, the growth inhibition in test [3] (setting [7]) was 13%; in test [3] (setting [8]), 99% (active); in test [3] (at 50.0 µM), 99.5% (active); in test [4] (setting [7]), -7%; in test [4] (setting [8]) it was 88% (active); in test [4] (at 50.0 µM), 98.7% (active). In addition, the growth inhibition in test [5] (setting [7]) was -4%; in test [5] (setting [8]) it was 92% (active); in test [5] (at 50.0 µM), 76.2% (active); in test [6] (setting [7]), 28%; in test [6] (setting [8]) it was 97% (active); in test [6] (at 50.0 µM) it was 99.3% (active).
Take `CCCCCCCCCCCCCCCCCC[n+]1ccc(C(C)CC)cc1` (configuration not stated): the growth inhibition in test [1] (setting [7]) is 1%; in test [1] (setting [8]), 96% (active); in test [1] (at 50.0 µM), 99.3% (active); in test [2] (setting [7]) it was 12%; in test [2] (setting [8]), 98% (active); in test [2] (at 50.0 µM), 99.6% (active). Besides, the growth inhibition in test [3] (setting [7]) was 18%; in test [3] (setting [8]), 97% (active); in test [3] (at 50.0 µM), 99.2% (active); in test [4] (setting [7]), 16%; in test [4] (setting [8]), 87% (active); in test [4] (at 50.0 µM), 99.1% (active). Further, the growth inhibition in test [5] (setting [7]) is 29%; in test [5] (setting [8]) it was 96% (active); in test [5] (at 50.0 µM), 99.2% (active); in test [6] (setting [7]), 6%; in test [6] (setting [8]) it was 97% (active); in test [6] (at 50.0 µM), 99.2% (active).
Consider `COc1ccc(NC(=O)CCC(=O)C(C)C(=O)c2ccccc2)cc1` (configuration not stated), for which the growth inhibition in test [1] (setting [7]) was 0%; in test [1] (setting [8]), -1%; in test [1] (at 50.0 µM), 59.8%; in test [2] (setting [7]), -1%; in test [2] (setting [8]) it was 3%; in test [2] (at 50.0 µM) it was 16.2%. In addition, the growth inhibition in test [3] (setting [7]) was 14%; in test [3] (setting [8]), 0%; in test [3] (at 50.0 µM) it was 26.8%; in test [4] (setting [7]), -1%; in test [4] (setting [8]), 10%; in test [4] (at 50.0 µM) it was 49.2%. For the same molecule, the growth inhibition was 0% in test [5] (setting [7]); 21% in test [5] (setting [8]); 21.6% in test [5] (at 50.0 µM); -2% in test [6] (setting [7]); 6% in test [6] (setting [8]); 24.3% in test [6] (at 50.0 µM).
